Test results as given in PubChem BioAssay AID1159580 (chemical genetic matrix, 2015).
Out of some 5,500 compounds screened, about 2,000 (36%) were called active. Not shown: some 18% with an inconclusive outcome. Rule as the data show it: active = normalized growth mostly below about 0.91 (no sharp cut-off); inconclusive = no clear call, values can overlap the other calls; inactive = mostly above about 0.92. This is one part of the list.

Experiment: chemical genetic growth profiling, strain panel (AID 1159580);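 also: tested at 20 µM; growth read once vehicle control cultures reached saturation at 30 °C; 1 = growth at the plate median or of vehicle wells; lower values mean less growth of the strain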
Conditions: S. cerevisiae deletion strains, growth OD

Measured: normalized growth

O=c1[nH]c(=O)c2nc3ccccc3nc2[nH]1
inactive: locus YAL040C, strain CLN3, active compounds read low 0.979 | locus YER002W, strain NOP16, active compounds read low 1 | locus YGR078C, strain PAC10, active compounds read low 1.01 | locus YMR307W, strain GAS1, active compounds read low 0.994 | locus YNL153C, strain GIM3, active compounds read low 1.01 | locus YNL175C, strain NOP13, active compounds read low 0.98 | locus YNL197C, strain WHI3, active compounds read low 0.971 | locus YNL224C, strain SQS1, active compounds read low 0.999 | locus YOR083W, strain WHI5 (second series), active compounds read low 0.997 | locus YPL241C, strain CIN2, active compounds read low 1

O=[N+]([O-])c1ccc(-c2noc(-c3ccno3)n2)o1
active: locus YAR019C, strain CDC15, active compounds read low 0.0919 | locus YBL105C, strain PKC1, active compounds read low 0.118 | locus YBR135W, strain CKS1, active compounds read low 0.133 | locus YBR136W, strain MEC1, active compounds read low 0.119 | locus YBR160W, strain CDC28, active compounds read low 0.121 | locus YDL017W, strain CDC7, active compounds read low 0.122 | locus YDL028C, strain MPS1, active compounds read low 0.128 | locus YDL101C, strain DUN1, active compounds read low 0.143 | locus YDL108W, strain KIN28, active compounds read low 0.123 | locus YDL132W, strain cdc53, active compounds read low 0.106 | locus YDL214C, strain PRR2, active compounds read low 0.103 | locus YDR052C, strain DBF4, active compounds read low 0.129 | locus YDR054C, strain cdc34, active compounds read low 0.108 | locus YDR226W, strain ADK1, active compounds read low 0.113 | locus YDR477W, strain SNF1, active compounds read low 0.102 | locus YER123W, strain YCK3, active compounds read low 0.113 | locus YER133W, strain GLC7, active compounds read low 0.102 | locus YFL009W, strain cdc4, active compounds read low 0.109 | locus YFL029C, strain CAK1, active compounds read low 0.0982 | locus YFR003C, strain YPI1, active compounds read low 0.126 | locus YFR019W, strain FAB1, active compounds read low 0.104 | locus YFR028C, strain CDC14, active compounds read low 0.0999 | locus YGR040W, strain KSS1, active compounds read low 0.107 | locus YGR052W, strain FMP48, active compounds read low 0.123 | locus YGR092W, strain DBF2, active compounds read low 0.106 | locus YHR030C, strain SLT2, active compounds read low 0.135 | locus YHR079C, strain IRE1, active compounds read low 0.171 | locus YHR082C, strain KSP1, active compounds read low 0.143 | locus YHR205W, strain SCH9, active compounds read low -0.000394 | locus YIL147C, strain SLN1, active compounds read low 0.129 | locus YJL095W, strain BCK1, active compounds read low 0.141 | locus YJL128C, strain PBS2, active compounds read low 0.117 | locus YJL157C, strain FAR1, active compounds read low 0.107 | locus YJR016C, strain ILV3, active compounds read low 0.0915 | locus YJR066W, strain TOR1 (second series), active compounds read low 0.0932 | locus YJR066W, strain TOR1, active compounds read low 0.125 | locus YKL048C, strain ELM1, active compounds read low 0.115 | locus YKL067W, strain YNK1, active compounds read low 0.0963 | locus YKL101W, strain HSL1, active compounds read low 0.106 | locus YKL193C, strain SDS22, active compounds read low 0.0909 | locus YKL203C, strain TOR2, active compounds read low 0.104 | locus YLR113W, strain HOG1, active compounds read low 0.2 | locus YLR133W, strain CKI1, active compounds read low 0.0997 | locus YLR403W, strain SFP1, active compounds read low 0.00715 | locus YML070W, strain DAK1, active compounds read low 0.1 | locus YMR001C, strain CDC5, active compounds read low 0.093 | locus YMR205C, strain PFK2 (second series), active compounds read low 0.0958 | locus YMR277W, strain FCP1, active compounds read low 0.0929 | locus YNL006W, strain LST8, active compounds read low 0.104 | locus YNL020C, strain ARK1, active compounds read low 0.101 | locus YNL161W, strain CBK1, active compounds read low 0.103 | locus YNL183C, strain NPR1, active compounds read low 0.138 | locus YNL207W, strain RIO2, active compounds read low 0.0962 | locus YNL222W, strain SSU72, active compounds read low 0.1 | locus YNL307C, strain MCK1 (second series), active compounds read low 0.11 | locus YOL078W, strain AVO1, active compounds read low 0.0939 | locus YOL136C, strain PFK27, active compounds read low 0.124 | locus YOR061W, strain CKA2, active compounds read low 0.0948 | locus YOR119C, strain RIO1, active compounds read low 0.112 | locus YOR231W, strain MKK1, active compounds read low 0.14 | locus YOR329C, strain SCD5, active compounds read low 0.104 | locus YPL031C, strain PHO85, active compounds read low 0.112 | locus YPL153C, strain RAD53, active compounds read low 0.0949 | locus YPL204W, strain HRR25, active compounds read low 0.106 | locus YPL209C, strain IPL1, active compounds read low 0.105 | locus YPL256C, strain CLN2, active compounds read low 0.178 | locus YPR025C, strain CCL1, active compounds read low 0.111 | locus YPR106W, strain ISR1, active compounds read low 0.132 | locus YPR111W, strain DBF20, active compounds read low 0.149 | strain NNK1, active compounds read low 0.104 | strain TSCII, active compounds read low 0.0899
